A selection: hits, their analogues and other compounds. The true share with any hit is near 3.2%.
CDK5 p35 inh: CDK5/p35 (human) kinase inhibition. Q00535+Q15078. Recombinant CDK5/p35, ADP-Glo luminescence, 60 min. inhibition, % at 10 µM. actives 0.01% (n = 330,000). AID 488839;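 active = highest replicate inhibition of at least 50% and at least 75% of replicates reaching 50%; inconclusive = only one of the two criteria met; inactive = both criteria failed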;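 note: plate controls were DMSO neutral control for no effect and GW8510 at 10 µM for full effect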
Rtt109 HAT inh: blocks Candida albicans Rtt109/Vps75 acetyltransferase activity. AID 540336. purified Rtt109/Vps75, ThioGlo CoA-SH fluorescence, 4 h. actives 0.16% (n = 330,000). Q5AAJ8. inhibition, % at 34.9 µM;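 active = inhibition of at least 50% in every replicate; inconclusive = best replicate reaches 50% inhibition but some replicates fall short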
DYRK1A inh: Dyrk1A (rat) kinase inhibition. actives 0.43% (n = 310,000). ADP-Glo luminescence, NFATc1 peptide. Q63470. inhibition, % at 12.5 µM; in the data active = inhibition above about 50%;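 note: plate controls were vehicle with enzyme for no effect and no enzyme for full effect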
esBAF inh: SWI/SNF esBAF complex inhibition | mouse ES cells, Bmi1-luciferase knock-in reporter, 24 h; 100% = twice the neutral-well signal | reporter increase, % at 12.5 µM | actives 2% (n = 350,000); in the data active = activation above about 40%; inconclusive = no clear call, values can overlap the other calls;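 note: 0% = median of the plate's neutral control wells and 100% = double that signal; a rise in the Bmi1 reporter signal indicates esBAF inhibition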
dFosB act: mouse delta FosB homodimer activation. purified delta FosB, TAMRA-CDK5 oligo fluorescence polarization; percent of positive-control signal above neutral wells. activation, % at 25 µM. actives 0.99% (n = 340,000). AID 493131;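 active = mean activation above about 17%, with every replicate also reaching it, limit read from the data, passing the limit was not always enough; inconclusive = only one of the two conditions met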
Target sequence (P13346 whole entry, looked up): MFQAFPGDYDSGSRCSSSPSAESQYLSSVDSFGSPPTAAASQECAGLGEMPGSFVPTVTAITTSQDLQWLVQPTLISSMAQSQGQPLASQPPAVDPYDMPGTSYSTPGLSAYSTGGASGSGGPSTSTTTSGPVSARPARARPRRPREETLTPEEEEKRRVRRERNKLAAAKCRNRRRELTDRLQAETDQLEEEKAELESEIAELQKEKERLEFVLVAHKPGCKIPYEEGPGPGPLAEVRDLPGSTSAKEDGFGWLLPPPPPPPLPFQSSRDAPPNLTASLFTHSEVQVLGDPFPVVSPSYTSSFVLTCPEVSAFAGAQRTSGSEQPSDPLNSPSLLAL
SMARCA2 activ: activators of SMARCA2 function; MG213 cells, MMTV-luciferase reporter, dexamethasone, overnight; activation, % at 9.1 µM; actives 1% (n = 370,000); AID 652017; in the data active = activation above about 7.8%;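 note: 0% = vehicle wells and 100% = reference activator wells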
Starred values were filed as active, the others as inactive; ? = inconclusive; / = no result shown.

SMILES	CDK5 p35 inh	Rtt109 HAT inh	DYRK1A inh	esBAF inh	dFosB act	SMARCA2 activ
Cc1cccc(C)c1OCC(=O)Nc1ccc2c(c1)OCCO2	-2	-6	1	43*	-9	6
CCC(=O)c1ccc(OCc2ccc(C(=O)OC)cc2)cc1	-3	2	3	60*	-12	3
CN1[C@@H]2Cn3c(ccc(C4=CCCC4)c3=O)[C@H]1[C@@H](C(=O)NC1Cc3ccccc3C1)[C@@H]2CO	/	/	/	2	/	/
COc1cc(/C=N/NC(=O)CC2(C)OCCCO2)ccc1OCc1ccccc1	1	3	5	42*	0	2
Cc1ccc(C(=O)OCC(=O)Nc2ccc3c(c2)OCO3)o1	3	10	-8	-2	0	0
CCCC(=O)Nc1ccc2c(c1)C(=O)N(C)C[C@@H](OC)[C@H](C)CN(Cc1cccc(F)c1)[C@H](C)CO2	/	/	/	0	/	/
CCOc1cc2[nH]c(=S)n(CCc3ccc(OC)c(OC)c3)c(=O)c2cc1OCC	3	7	2	4	-1	-2
CCc1cc2c(=O)c(-c3cscn3)coc2cc1O	1	-8	0	90*	-1	6
C=CCNc1nc(C(=O)OCC(=O)c2ccccc2)cs1	0	-8	0	55*	-6	4
COCCCn1c(SCC(=O)Nc2ccc(C(C)=O)cc2)nc2ccccc2c1=O	0	-6	1	66*	-20	0
NC(=O)c1ccsc1NC(=O)CSc1ccccc1F	-2	-2	15	75*	-6	3
CN1C[C@H]2[C@@H](c3ccccc31)[C@H](CO)N2Cc1ccccc1	/	/	/	-9	/	/
C[C@@H]1CN([C@@H](C)CO)C(=O)c2cc(C#CC3(O)CCCC3)cnc2O[C@H]1CN(C)C(=O)C1CCOCC1	/	/	/	-2	/	/
Cc1cc2ncn(C(=O)N3CCCCCC3)c2cc1C	0	-5	3	49*	-6	1
COCCNS(=O)(=O)c1ccc2c(c1)C(=NO)c1cc(S(=O)(=O)NCCOC)ccc1-2	1	52*	-1	/	-11	-5
COc1cccc(NC(=O)CSc2nc3c(sc4ccccc43)c(=O)n2CCN(C)C)c1	1	142*	9	/	6	-3
Cc1noc(C)c1S(=O)(=O)N(C)C[C@@H]1Oc2ccc(NC(=O)C3CC3)cc2CC(=O)N([C@H](C)CO)C[C@@H]1C	/	/	/	1	/	/
CNC[C@H]1Oc2ccc(NC(=O)Nc3ccc(C(F)(F)F)cc3)cc2C(=O)N([C@@H](C)CO)C[C@@H]1C	/	/	/	1	/	/
C[C@@H]1CN([C@@H](C)CO)C(=O)c2cc(C#CC3CC3)cnc2O[C@@H]1CN(C)S(C)(=O)=O	/	/	/	-13	/	/
Cc1cnc(NC(=O)CSc2ccc(Cl)cc2)s1	0	6	1	1	-7	-4
Cc1ccc(NC(=O)C(=O)NCc2ccc(/C=C(/C#N)C(=O)NCc3cccnc3)o2)cc1	-1	-5	-4	-4	-18	-5
O=C(Nc1ccc(N2CCCCC2)cc1)c1ccc(F)cc1F	-1	-12	-5	-29	-2	1
O=C(Nc1cccc(Cl)c1)N1C[C@H]2[C@@H](c3ccccc31)[C@H](CO)N2C(=O)c1cccnc1	/	/	/	15	/	/
CC(C)CC#Cc1cnc2c(c1)C(=O)N([C@H](C)CO)C[C@H](C)[C@@H](CN(C)S(=O)(=O)c1cccs1)O2	/	/	/	3	/	/
Cc1cc(/C=C2\C(=O)NN(c3ccccc3)C2=O)c(C)n1-c1ccccc1O	-2	-4	-13	58*	2	-2
SMILES	CDK5 p35 inh	Rtt109 HAT inh	DYRK1A inh	esBAF inh	dFosB act	SMARCA2 activ
Oc1cc(O)c(CN2CCOCC2)cc1CN1CCOCC1	1	101*	-5	-1	2	-6
c1ccc(COc2ccc(OCCN3CCCC3)cc2)cc1	1	7	7	/	-2	0
CO[C@@H]1CN(C)C(=O)c2ccc(NS(=O)(=O)c3ccc(Cl)cc3)cc2OC[C@H](C)NC[C@@H]1C	/	/	/	0	/	/
CN(C)CC(=O)Nc1ccc2c(c1)[C@@H]1C[C@@H](CC(=O)NCc3cc(F)ccc3F)O[C@H](CO)[C@@H]1O2	/	/	/	0	/	/
O=C1C=C(c2ccc3[nH]ccc3c2)CCC1	2	9	27	88*	2	6
C[C@@H]1CCCCO[C@H](CN(C)S(=O)(=O)c2cn(C)cn2)[C@H](C)CN([C@@H](C)CO)C(=O)c2cc(NC(=O)c3ccncc3)ccc2O1	/	/	/	2	/	/
O=C(O)C1CC(c2ccccc2)=Nc2ccccc2S1 (centres undefined)	-1	-18	-3	52*	-9	3
Cc1[nH]c2ccccc2c1C(=O)COC(=O)c1ccccc1O	-1	-2	-3	124*	4	3
Brc1ccc(-c2nnc(-c3ccco3)o2)cc1	0	-8	-3	60*	-7	6
CN1CCN(c2ccc(-c3cc(NC=O)c4ncc(-c5ccccc5)n4c3)cc2)CC1	/	/	/	-6	/	3
COc1ccc(NC(=O)c2cc3sccc3n2Cc2ccc(F)cc2)cc1OC	-1	5	-3	65*	-4	4
COc1ccc(-c2ccc(S(=O)(=O)n3nc(OC(=O)c4cccs4)cc3N)cc2)cc1	0	6	-5	3	0	0
Cc1csc(=N)n1-c1ccc(Cl)cc1	1	-5	1	63*	-1	5
CCOC(=O)c1sc(NC(=O)c2ccc(OC(C)=O)cc2)nc1C	0	-2	/	/	-14	1
O=C(Nc1cccnc1)c1ccc([N+](=O)[O-])o1	2	-5	5	2	5	7.8*
O=C(C[C@@H]1CC[C@H]2[C@@H](COC[C@H](O)CN2Cc2ccccc2F)O1)NC1CCC1	/	/	/	1	/	/
O=C(O)[C@H]1[C@H](CO)[C@H]2Cn3c(cccc3=O)[C@H]2N1C(=O)NC1CCCC1	/	/	/	1	/	/
O=C(C[C@H]1C[C@@H]2c3cc(NC(=O)Nc4ccccc4)ccc3O[C@@H]2[C@H](CO)O1)NCc1cccnc1	/	/	/	6	/	/
c1ccc(-c2nccc(-c3ccc4c(c3)OCO4)n2)cc1	1	2	/	51*	-19	1
CN1/C(=C\C=C(C#N)C#N)C(C)(C)c2ccccc21	0	10	-4	-6	113*	-1
C[C@@H]1O[C@@H](Oc2c(-c3ccc(O)c(O)c3)oc3cc(O)cc(O)c3c2=O)[C@H](O)[C@H](O)[C@H]1O	-1	16	12	1	0	-7
O=C(C[C@@H]1C=C[C@@H](NC(=O)c2ccc3c(c2)OCO3)[C@H](CO)O1)NCc1ccc(Oc2ccccc2)cc1	/	/	/	4	/	/
CC(=O)Nc1ccc(NC(=O)Nc2cccc(Cl)c2)cc1	0	-3	2	40	4	0
Cc1ccccc1NC(=O)OCc1ccccc1	1	35	/	53*	9	-1

Screening results: PubChem, several laboratories
